# A selection: hits, their analogues and other compounds. The true share with any hit is near 12%.
# Cycloheximide cs – affects cycloheximide protein synthesis inhibition readout, counter-screen. cell reporter, cycloheximide protein synthesis inhibition counterscreen. max response, %. 12% of 300,000 active; in the data active means max response mostly above about 13%, no sharp cut-off; inactive means mostly below about 14%; further: read at 38.3 µM for the half of the compounds with a filed dose; 0% is about no effect
# Marburg entry inh – blocks Marburg virus binding to or entry into cells. Marburg virus pseudotyped entry inhibition, cell reporter. Potency, µM (doses to about 37.8 µM), for the others: top-dose activity change, negative = inhibition, most hits filed as inhibitors. 1.8% of 300,000 active. AID 540276; calls by dose curve; tested in HEK293 cells; further: potency means the concentration at half of the fitted maximal effect; on the % scale 0 is the no-effect control and ±100 the full control effect
# Shiga inhibitor – Shiga toxin inhibition; Vero cells, Shiga toxin protein synthesis inhibition reporter; inhibition, % at 38.7 µM; 9.2% of 290,000 active; in the data active means inhibition mostly above about 28%, no sharp cut-off; inactive means mostly below about 43%; further: 0% is about no effect
# LASV entry inh – inhibitors of Lassa virus binding or cell entry | AID 540256 | 1.2% of 300,000 active | Potency, µM (series often up to 37.9 µM), for the others: at the top dose activity change, negative = inhibition, usual class: inhibitors | Lassa virus pseudotype entry inhibition, cell reporter; calls by dose curve; tested in HEK293 cells; further: potency means the concentration at half of the fitted maximal effect; on the % scale 0 is the no-effect control and ±100 the full control effect; nearly all actives have a fitted effect of over 50% in size
# * marks the source's active call; other numbers are inactive results; u = inconclusive; x = no result given; [ ] = remark or other dose.
SMILES,Cycloheximide cs,Marburg entry inh,Shiga inhibitor,LASV entry inh
CC(=O)OC/C=C(C)/C=C/C=C(C)/C=C/C1=C(C)CCCC1(C)C,14,x,5,x
CC(C)(C)C1CCc2c(sc(NC(=O)CSc3ncn[nH]3)c2C#N)C1 (centres undefined),14*,-26%,21,u
Cc1sc2ncnc(OCC(=O)N3CCN(S(=O)(=O)c4ccc(Cl)cc4)CC3)c2c1C,10*,-2%,14,-23%
CCOC(=O)c1cccc(NC(=O)N2CC(CC)Oc3ccccc32)c1 (centres undefined),x,x,x,7%[46.1 µM]
CCOc1ccc(-c2nnc3sc(COc4ccc(C)cc4)nn23)cc1,-8,7%[46.1 µM],-10,8.2µM*
CC1(C)CCN2CCC(C)(C)c3c(O)ccc1c32,0,x,-4,x
CC(=O)Nc1ccccc1OCC(=O)NCCc1ccc(Cl)cc1Cl,5,-12%,-17,-6%
O=C(COc1ccc(Cl)cc1)Nc1ccc(Cl)cn1,26*,19%,34,u
CCCCc1ccc(NC(=O)c2ccc(N(C)S(C)(=O)=O)cc2)cc1,-1,u,-13,-19%
c1ccc(NCc2nc(-c3ccccc3)no2)cc1,56*,u,155*,5%
COc1ccccc1NC(=O)Nc1ccc(Br)cn1,-5,19%,5,21%
O=C(NNC(=O)c1ccc(Oc2ccc(C3SCCS3)cc2)o1)c1ccc(Cl)cc1,-4,x,16,x
Cc1ccc(NC(=O)C(=O)NNC(=O)c2cccs2)cc1,29*,x,38,x
O=C(CCc1ccccc1)Nc1cc(S(=O)(=O)N2CCOCC2)ccc1N1CCCC1,x,0%,x,-16%
Cc1ccc(CN(C(=O)COc2ccccc2Cl)c2ccccn2)o1,x,3%[46.1 µM],x,u
N=C1CCCN1CC(=O)c1ccc(Cl)cc1,-3,u,19,22%
CCOC(=O)c1ccc(-n2c(C)nc3ccc(Br)cc3c2=O)cc1,0,-15%,-7,u
CC(C)c1ccc(N2C(=O)NC(=O)/C(=C/C=C/c3ccco3)C2=O)cc1,-2,u,-3,u
CC(C)NC(=S)N1CCN(S(=O)(=O)c2cccc(C(F)(F)F)c2)CC1,-1,5%,-11,3%
Cn1cccc1/C=N/NC(=O)c1sc2ccccc2c1Cl,40*,16%,66,-21%
COc1ccccc1NC(=O)c1ccccc1NC(=O)c1ccccc1C(=O)O,16*,x,x,x
O=C(CCCCCNc1nc(=S)[nH]c2ccccc12)NCc1ccccc1Cl,-1,x,-10,x
CSc1ccccc1OCc1cc(C(=O)N2CCN(c3ncccn3)CC2)no1,0,x,-20,x
C/C(=N\NC(=O)C(=O)Nc1ccc(C)c(Cl)c1)c1ccncc1,1,6%,-2,13%
Cc1cc(C(=O)Nc2cc(C(F)(F)F)ccc2N2CCOCC2)no1,-3,-15%,-3,1%
SMILES,Cycloheximide cs,Marburg entry inh,Shiga inhibitor,LASV entry inh
N#CCCN1CCN(C(=S)c2ccc(-c3ccc(Cl)cc3)o2)CC1,28*,1%,91*,-14%
O=C(COc1coc(CN2CCN(c3ccccc3F)CC2)cc1=O)NCC1CCCO1 (centres undefined),x,-9%,x,17%
CCOC(=O)Cc1csc(NC(=O)/C=C\c2ccccc2Cl)n1,23*,u,53*,u
CCOC(=O)C1=C(Cc2ccc(Cl)cc2)C(=O)c2ccccc2C1=O,12,u,40,23µM*
COc1ccccc1C(=O)Oc1ccc(C(C)(C)C)cc1,29*,27%,73,5%
O=C1CC2(CCCC2)C(=O)N1CN1CCN(S(=O)(=O)c2ccc(Cl)c(Cl)c2)CC1,x,-2%,x,19%
COc1cc(CNC(=O)c2cc3ccccc3oc2=O)cc(OC)c1OC,x,-2%[46.1 µM],x,3%
Clc1ccc2c(NCCNC3CCCCC3)ccnc2c1,x,1.6µM*,x,u
O=C(Cc1ccccc1)N1CCc2[nH]nc(-c3ccccc3)c2C1,-4,u,-3,11µM*
COc1cc(CN2CCCC(CO)(Cc3ccccc3F)C2)ccc1O (centres undefined),1,x,-3,x
CCN(CC)c1ccc2c(c1)C(=O)N(C)C2=O,33*,12%,72*,25%
CCN(CC)S(=O)(=O)c1cccc(C(=O)N/N=C(\C)c2ccc(O)cc2O)c1,7,7.9µM*,17,u
OCC1CCCN(C(=S)Nc2ccc(Oc3ccccc3)cc2)C1 (centres undefined),43*,u,80*,u
COc1ccc(N2CCN([C@H]3CC(=O)NC3=O)CC2)cc1,x,-7%,x,x
NNC(=O)c1cc(-c2ccccc2)sc1N,36*,x,36,x
CN(c1nc2ccccc2nc1Cl)S(=O)(=O)c1ccccc1,27*,9%,45*,7%
CN(C)c1ccc(/C=C/C(=O)c2cc(Cl)ccc2O)cc1,12,x,33,x
CCOC(=O)c1cn2ccc(C)cc2n1,29*,15%,77*,-3%
Cc1ccc2nc(NC(=O)C3CC3C)sc2c1 (centres undefined),37*,-14%[46.1 µM],94*,u
Cc1c(C(=O)N2CCOCC2)sc(NC(=O)c2ccccc2F)c1C#N,2,7%,-9,1%
NNc1ncnc2c1cnn2-c1ccccc1,38*,u,42,u
O=C(Nc1ccc2oc(-c3cccc4ccccc34)nc2c1)c1ncn[nH]1,18*,8%,27,u
CCCCNC(=O)CCn1nc(-c2ccc(C)cc2)c2ccccc2c1=O,2,x,-4,x
Cn1cc(C(=O)O)c(-c2ccc3c(c2)OCCCO3)n1,-4,-3%[46.1 µM],-5,20%
COc1ccc(CCN2C(=O)c3[nH]nc(-c4ccccc4O)c3C2c2cccc(O)c2)cc1OC (centres undefined),-6,7%,-8,u
SMILES,Cycloheximide cs,Marburg entry inh,Shiga inhibitor,LASV entry inh
Cc1ccc(NC(=O)c2cc(S(=O)(=O)N(C)C3CCCCC3)ccc2F)cc1C,x,x,x,-7%[46.1 µM]
Cc1c(O)ccc(/C=N/Nc2nc(-c3cccnc3)nc3ccccc23)c1O,59*,x,49*,x
Cc1ccccc1C(=O)NC(CC(C)C)C(=O)N1CCN(c2ccccc2)CC1 (centres undefined),1,u,-1,1%[46.1 µM]
CCc1nnc(NC(=O)CSc2nnc(CNC(=O)c3cc(OC)c(OC)c(OC)c3)o2)s1,17,x,96*,x
CC(C)c1onc(C(=O)Nc2cccnc2Cl)c1[N+](=O)[O-],7,x,27,x
CCOc1cc(NC(=S)Nc2ccccc2)c(OCC)cc1NC(=O)c1ccc(OC)cc1,21*,u,10,u
Nc1cc(-c2ccc(Br)cc2)nn1S(=O)(=O)c1ccccc1,-6,-1%,-20,1%
O=c1oc2ccc(Cl)cc2nc1/C=C(\O)c1ccco1,25*,5%,41*,-25%
COc1ccc(OC)c(NC(=O)c2nc(SCc3ccccc3F)ncc2Cl)c1,x,14%[46.1 µM],x,13%[46.1 µM]
O=C(COC(=O)c1ccc(NC(=O)C2CC=CCC2C(=O)O)cc1)c1ccccc1 (centres undefined),36*,19%[46.1 µM],75*,-9%[46.1 µM]
O=C(O)c1ccc(N=NN2CCCCC2)cc1,53*,-14%[46.1 µM],57,u
